Data on 18 compounds can be found in PubChem BioAssay (EPA / NIEHS).

Activity calls are given as the source filed them. The calls were made as follows: active = hit-call score of the fitted dose curve at least 0.9, where 1 is the maximum; inactive = score below 0.9.

Read-out in this test: Thrombomodulin, THBD (gene 7056)
In words: BSK_CASM3C_Thrombomodulin: BioMAP Diversity Plus: CASM3C Assay for Thrombomodulin Biomarker Activity (AID 2283051).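 Also: thrombomodulin protein level measured by ELISA 24 h after dosing.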 As to conditions: primary human coronary artery smooth muscle cells; actives raise or lower the signal.
In the case of `CC(C)=CC1C(C(=O)OCN2C(=O)C3=C(CCCC3)C2=O)C1(C)C` (stereo not drawn), the outcome was inactive. Still for that read-out and setting: the result for `CC(Oc1cccc(Cl)c1)C(=O)O` (stereo not drawn) reads “inactive”; that for `CCc1cccc(C)c1N(C(=O)CCl)C(C)COC` (stereo not drawn), “inactive”.

Take `Cc1nn(-c2cc(NS(C)(=O)=O)c(Cl)cc2Cl)c(=O)n1C(F)F`: the outcome was inactive. `N#CSCSC#N`: the AC50 is 31.3 µM (active). Take `Cc1ccn2nc(S(=O)(=O)Nc3c(F)cccc3F)nc2n1`: the outcome was inactive. On the same count and under the same terms, as for `C[N+]1(C)CCCCC1`, the entry is “inactive”; as for `CCCOc1nn(C(=O)NS(=O)(=O)c2ccccc2C(=O)OC)c(=O)n1C`, “inactive”; as for `Nc1nc(N)nc(NC2CC2)n1`, “inactive”.

For `Nc1c(Cl)cc([N+](=O)[O-])cc1Cl`, the outcome was inactive.

Turning to `CCc1cccc(CC)c1N(COC)C(=O)CCl`, the result was inactive.

Take `CCCSP(=O)(OCC)Oc1ccc(Br)cc1Cl` (stereo not drawn): the AC50 is 11.5 µM (active). Consider `S=C1NCCN1`, for which the outcome was inactive. Consider `CCOP(=S)(OCC)Oc1ccc([N+](=O)[O-])cc1`, for which the AC50 is 15.4 µM (active). Regarding `CCC(=O)Nc1ccc(Cl)c(Cl)c1`, the result was inactive. Still for that read-out and setting: the result for `CCCCOC(=O)c1ccccc1C(=O)O` reads “inactive”; that for `C#CC(C)(C)NC(=O)c1cc(Cl)cc(Cl)c1`, “inactive”. Still for that read-out and setting: the result for `COc1cc(OC)nc(Sc2cccc(Cl)c2C(=O)O)n1` reads “inactive”.
